Data published in PubChem BioAssay AID1159580 (chemical genetic matrix, 2015).
Where “and” joins values, the source holds several entries; their conditions need not be identical. Equal values may be shown once. The whole screen tested about 5,500 compounds, of which about 2,000 (36%) were called active. Inconclusive results (about 18%) are left out. No stated cut-off is given here; in the data, active means normalized growth mostly below about 0.91 (no sharp cut-off); inconclusive means no clear call, values can overlap the other calls; inactive means mostly above about 0.92. The list shows a part of the results.

Assay: chemical genetic growth profiling, strain panel (AID 1159580);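 further: tested at 20 µM; growth read once vehicle control cultures reached saturation at 30 °C; 1 = growth at the plate median or of vehicle wells; lower values mean less growth of the strain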
Settings: S. cerevisiae deletion strains, growth OD

Measured: normalized growth

COc1ccc2[nH]cc(CCNC(C)=O)c2c1
inactive: locus YAL013W, strain DEP1, active compounds read low 1.01 | locus YAL021C, strain ccr4, active compounds read low 0.977 | locus YAL026C, strain drs2, active compounds read low 0.983 | locus YAL030W, strain snc1, active compounds read low 0.984 | locus YAL040C, strain CLN3, active compounds read low 0.996 | locus YBL061C, strain skt5, active compounds read low 0.969 | locus YBR009C, strain hhf1, active compounds read low 0.983 | locus YBR021W, strain FUR4, active compounds read low 1.01 | locus YBR023C, strain chs3, active compounds read low 0.979 | locus YBR171W, strain sec66, active compounds read low 0.966 | locus YBR229C, strain ROT2, active compounds read low 1.02 | locus YBR231C, strain swc5, active compounds read low 0.971 | locus YBR279W, strain paf1, active compounds read low 0.978 | locus YCL011C, strain gbp2, active compounds read low 0.979 | locus YCL016C, strain dcc1, active compounds read low 0.972 | locus YCL029C, strain bik1, active compounds read low 1.02 | locus YCL061C, strain MRC1 (second series), active compounds read low 1.01 | locus YCL061C, strain MRC1, active compounds read low 0.984 | locus YCL069W, strain vba3, active compounds read low 0.977 | locus YCR088W, strain abp1, active compounds read low 0.968 | locus YDL005C, strain med2, active compounds read low 0.959 | locus YDL035C, strain GPR1, active compounds read low 1.01 | locus YDL040C, strain nat1, active compounds read low 0.971 | locus YDL074C, strain BRE1, active compounds read low 1.02 | locus YDL101C, strain DUN1, active compounds read low 1.01 | locus YDL134C, strain PPH21, active compounds read low 1.01 | locus YDL185W, strain tfp1, active compounds read low 1.03 | locus YDL192W, strain arf1, active compounds read low 1.03 | locus YDR001C, strain nth1, active compounds read low 0.973 | locus YDR069C, strain doa4, active compounds read low 0.958 | locus YDR101C, strain arx1, active compounds read low 1.02 | locus YDR137W, strain rgp1, active compounds read low 0.992 | locus YDR150W, strain NUM1, active compounds read low 1 and 1.01 | locus YDR159W, strain sac3, active compounds read low 0.943 | locus YDR162C, strain NBP2, active compounds read low 1.02 | locus YDR195W, strain ref2 0.959 | locus YDR297W, strain sur2, active compounds read low 0.967 | locus YDR318W, strain mcm21, active compounds read low 1.02 | locus YDR334W, strain swr1, active compounds read low 0.969 | locus YDR335W, strain msn5, active compounds read low 0.977 | locus YDR363W, strain ESC2, active compounds read low 0.996 | locus YDR388W, active compounds read low 1.02 | locus YDR392W, strain spt3, active compounds read low 0.958 | locus YDR502C, strain sam2, active compounds read low 1.03 | locus YEL003W, strain gim4, active compounds read low 0.974 | locus YEL037C, strain rad23, active compounds read low 0.966 | locus YEL061C, strain CIN8 (second series), active compounds read low 0.972 | locus YEL061C, strain CIN8, active compounds read low 1 | locus YER002W, strain NOP16, active compounds read low 0.999 | locus YER015W, strain faa2, active compounds read low 0.981 | locus YER016W, strain bim1, active compounds read low 0.975 | locus YER110C, active compounds read low 1.02 | locus YER111C, strain swi4, active compounds read low 0.976 | locus YER155C, strain BEM2 (second series), active compounds read low 0.971 | locus YER155C, strain BEM2, active compounds read low 0.998 | locus YER167W, strain BCK2, active compounds read low 1.01 | locus YFR010W, strain ubp6, active compounds read low 0.955 | locus YGL078C, strain dbp3, active compounds read low 1.02 | locus YGL086W, strain mad1, active compounds read low 1.02 | locus YGL167C, strain pmr1, active compounds read low 0.96 | locus YGL173C, strain kem1, active compounds read low 0.955 | locus YGL227W, strain vid30, active compounds read low 0.962 | locus YGL240W, strain doc1, active compounds read low 0.963 | locus YGL248W, strain PDE1, active compounds read low 1.01 | locus YGL253W, strain hxk2, active compounds read low 0.983 | locus YGR078C, strain PAC10, active compounds read low 1.02 and 1.01 | locus YGR135W, strain pre9, active compounds read low 1.03 | locus YGR229C, strain SMI1, active compounds read low 1.01 | locus YGR252W, strain gcn5, active compounds read low 1.05 | locus YHR013C, strain ard1, active compounds read low 0.968 | locus YHR027C, strain rpn1, active compounds read low 0.994 | locus YHR030C, strain SLT2, active compounds read low 0.998 and 0.997 | locus YHR079C, strain IRE1 (second series), active compounds read low 1.02 | locus YHR079C, strain IRE1, active compounds read low 0.998 | locus YHR094C, strain hxt1, active compounds read low 1.02 | locus YHR129C, strain ARP1, active compounds read low 1 | locus YHR142W, strain chs7, active compounds read low 0.964 | locus YHR200W, strain rpn10, active compounds read low 1.03 | locus YIL066C, strain RNR3, active compounds read low 1.01 | locus YIL073C, strain SPO22, active compounds read low 1.08 | locus YIL125W, strain kgd1, active compounds read low 1.03 | locus YIR030C, strain dcg1, active compounds read low 1.03 | locus YJL092W, strain hpr5, active compounds read low 0.974 | locus YJL095W, strain BCK1 (second series), active compounds read low 0.971 | locus YJL095W, strain BCK1, active compounds read low 1.02 | locus YJL115W, strain asf1, active compounds read low 0.969 | locus YJL129C, strain trk1, active compounds read low 0.967 | locus YJL134W, strain LCB3, active compounds read low 1 | locus YJL154C, strain vps35, active compounds read low 0.957 | locus YJL164C, strain tpk1, active compounds read low 0.986 | locus YJL166W, strain qcr8, active compounds read low 0.979 | locus YJL168C, strain set2, active compounds read low 1.03 | locus YJL187C, strain SWE1 (second series), active compounds read low 1.01 | locus YJL187C, strain SWE1, active compounds read low 0.979 | locus YJR043C, strain POL32, active compounds read low 0.994 | locus YJR066W, strain TOR1, active compounds read low 0.941
